# ROC1-CUL1 inh = human ROC1-CUL1 E3 ligase inhibition | AID 1347404 | inhibition, % at 10 µM | actives 0.6% (n = 140,000) | in vitro K48 di-Ub FRET, acceptor:donor ratio, 45 min | P62877+Q13616; in the data active = inhibition above about 25%
# * marks the source's active call; other numbers are inactive results. The full list was thinned out, with hits kept by preference.
SMILES,ROC1-CUL1 inh
COc1cccc(C2OC3(C(=O)c4ccccc4C3=O)C3C(=O)N(c4ccc(Br)cc4)C(=O)C23)c1 (configuration not stated),-6
CC(=O)c1c(O)ccc2c1[C@@H]1OC(=O)C[C@@H]1O2,98*
O=C1C2C(c3ccccc3)OC3(C(=O)c4ccccc4C3=O)C2C(=O)N1c1ccc(F)cc1 (configuration not stated),-4
COc1cccc([C@@H]2Nc3ccc(C(=O)O)cc3[C@@H]3C=CC[C@@H]32)c1OC,-12
CCOC(=O)C1=C(CSc2nc(C)c(C)c(C)c2C#N)OC(=N)C(C#N)C1c1cccs1 (configuration not stated),0
COc1ccc(Cc2nc3ccccc3n2Cc2ccccc2F)cc1,-2
O=C(OCCOc1ccccc1)c1ccc(-c2ccccc2)cc1,0
C=CCN1C(=O)/C(=C/c2c(OCc3ccccc3C#N)ccc3ccccc23)C(=O)NC1=S,14
CC(C)CCCC(C)C1CCC2C3CC([N+](=O)[O-])=C4C[C@@H](Cl)CCC4(C)C3CCC12C (some centres not stated),-3
COCc1ccc(CNCC2(N3CCCCC3)Cc3ccccc3C2)o1,-4
CCOc1cc[n+](CC)c(-c2ccccc2)n1,0
COC(=O)c1ccc(NC(=O)CSc2nc(C)nc3sc4c(c23)CCC4)cc1,3
CCOC(=O)c1ccc(N2C(=O)c3ccc(C(=O)Nc4ccc(O)cc4C(=O)O)cc3C2=O)cc1,69*
CCCCCCc1cc2c(C(F)(F)F)cc(=O)oc2cc1OC(C)=O,-8
Cc1ccccc1N=C/C=C1\N(C)c2ccccc2C1(C)C,-4
O=C1NN(c2ccc(I)cc2)C(=O)/C1=C\c1ccc(N2CCOCC2)cc1,-3
Cc1cc(/C=C2\C(=O)N(C)C(=S)N(c3ccccc3)C2=O)c(C)n1-c1cccc(C(=O)O)c1,28*
Cc1ccc(N2C(=O)/C(=C/c3cc(C)n(C(C)C)c3C)C(=O)NC2=S)c(C)c1,-7
O=C(CCCN1C(=O)/C(=C\c2cccc(Br)c2)SC1=S)NNC(=O)c1ccccc1O,1
CS(=O)(=O)N1CCC(C(=O)N2CCCC2)CC1,-1
NS(=O)(=O)c1ccc(N=C2CC(=O)Oc3ccccc32)cc1,4
Cc1cccc(S(=O)(=O)NCc2cccnc2N2CCOCC2)c1,2
CCOC(=O)c1c2c(n(Cc3ccccc3)c1C)C(=O)c1ccc(Br)cc1-2,2
COc1cc(C)c(C)cc1S(=O)(=O)Nc1ccccc1,12
CCOC(=O)c1c(C)n(-c2ccccc2)c2ccc(OC(=O)c3ccccc3Cl)cc12,-2
SMILES,ROC1-CUL1 inh
Cc1ccc(C(=O)/C=C/c2ccco2)c(O)c1,34*
CCCCN1C(=O)C(=Cc2ccc(OCC)c(OC)c2)C(=O)N(CCCC)C1=S,1
O=C(Nc1cccc(OC(F)(F)F)c1)c1cccc(OCc2ccccc2)c1,-1
CCOc1cc(C(c2c(C)[nH][nH]c2=O)c2c(C)[nH][nH]c2=O)cc(I)c1O,-2
COc1ccccc1NC(=O)C1CCC(CNS(=O)(=O)c2ccc3c(c2)CC(C)N3C(C)=O)CC1 (configuration not stated),-5
COc1cccc2c1sc1c(O)cccc12,-6
CCOc1ccc(Br)cc1/C=C1/C(=O)NN(c2ccc(I)cc2)C1=O,21
O=C1NN(c2ccc(Cl)cc2)C(=O)/C1=C/c1ccc(Cl)cc1,46*
O=C1NC(=S)N(c2ccc(Br)cc2)C(=O)/C1=C/c1cn(CC(=O)N2CCCc3ccccc32)c2ccccc12,-10
O=C(O)c1cccc(N=C2C(=O)c3ccccc3C(=O)C2N2CCOCC2)c1 (configuration not stated),54*
COc1ccc(/C=N/NC(=O)c2cc3ccccc3o2)cc1,-5
Cc1c(C(=O)Nc2cccc(F)c2)sc2nc(-c3cc4ccccc4oc3=O)[nH]c(=O)c12,5
O=C1ON=C(c2ccccc2)/C1=C/c1ccc(Br)s1,-5
Cc1ccccc1C(=O)Nc1sc2c(c1C(=O)O)CCC(C(C)(C)C)C2 (configuration not stated),-4
CN1C2CCC1/C(=C/c1cccn1C)C(=O)/C2=C\c1cccn1C,25*
CCCC1CCc2c(sc(NC(=O)c3cc(C)on3)c2C(N)=O)C1 (configuration not stated),-3
CCC(C)N1C(=O)S/C(=C/c2ccccc2Br)C1=O (configuration not stated),-10
Cc1cc(/C=C2/SC(=S)NC2=O)c(C)n1-c1ccccc1,2
CC1=CC(C)=C2C=CC(=O)C(=O)C2O1 (configuration not stated),99*
C(CCCN1CCCCC1)CCN1CCCCC1,3
CCCC(=O)Nc1ccc2[nH]c(=O)[nH]c2c1,4
Cc1cccc(C)c1NC(=O)CCSc1nc(-c2ccc3c(c2)OCO3)cc(C(F)(F)F)n1,6
Cc1cc(/C=C2/SC(=O)N(CC(=O)Nc3ccccc3F)C2=O)c(C)n1C,5
CCS(=O)(=O)c1ncccc1S(N)(=O)=O,0
CCOc1cc(Br)c(Br)c(/C=C2\SC(=S)N(CC(=O)O)C2=O)c1O,28*
SMILES,ROC1-CUL1 inh
O=C(O)c1cc(N2C(=O)/C(=C\c3ccc(-c4ccc(Br)cc4)o3)C=C2c2ccccc2)ccc1O,97*
CCN(CC)Cc1nc2ccccc2c(=O)[nH]1,1
Nc1c(C(=O)N(c2ccccc2)c2ccccc2)sc2nc3c(cc12)CCCC3,5
CCC(C)N1C(=O)S/C(=C/c2ccc(-c3cc(C(=O)O)ccc3Cl)o2)C1=O (configuration not stated),15
CCc1ccccc1NC(=O)C1CCN(S(=O)(=O)c2cn(C)cn2)CC1,-4
Cn1nc(C(=O)N2CCCC(CCc3ccc(F)cc3F)C2)ccc1=O (configuration not stated),2
COC(=O)C1CC(C)=C(C)CC1C(=O)O (configuration not stated),2
Cc1c(/C=C2\C(=N)N3N=C(C(F)(F)F)SC3=NC2=O)c2ccccc2n1Cc1ccc(F)cc1,4
CC1CCC(C(C)C)C(OC2OC(=O)C(Cl)C2=Nc2ccccc2)C1 (configuration not stated),-6
CCCCNCCC(=O)Nc1sc2c(c1C(=O)OCC)CCCC2,-3
O=C(O)c1ccc(-c2ccc(/C=C3\SC(=O)N(Cc4ccccc4)C3=O)o2)cc1Cl,93*
COc1cc(OC)nc(Oc2cccc(OC)c2N)n1,4
Cc1ccc2nc(N(Cc3cccnc3)C(=O)Cc3ccccc3)sc2c1,5
Cc1ccc(N2C(=O)NC(=O)/C(=C\c3cccs3)C2=O)cc1C,-8
Cc1ccccc1OCC(=O)Nc1nnc(SCc2cc(=O)n3cccc(C)c3n2)s1,0
COc1ccc2occ(C(=O)c3coc4ccc(OC)cc34)c2c1,1
Cc1ccc(NC(=O)N2CC=C(c3c[nH]c4ccccc34)CC2)cc1Cl,6
Cc1nn(C)c2c1c(-c1ccccc1)cc(=O)n2Cc1ccccc1Cl,-4
O=C1NN(c2ccc(Br)cc2)C(=O)/C1=C\c1ccccc1OCc1ccccc1,23
COc1cc(/C=C2\C(=O)NN(c3ccc(Br)cc3)C2=O)cc(OC)c1OC,-8
COc1ccccc1N1CCN(C(=O)Cc2ccc(Br)cc2)CC1,0
CCN(CC)Cc1c(C(=O)N/N=C(\C)c2ccc(O)cc2)nnn1-c1nonc1N,1
N#Cc1c(-c2ccccc2)cc(-c2ccccc2)nc1SCCN1CCOCC1,100*
COc1ccc(-c2ccc(OC)c(OC)c2OC)c(OC)c1OC,-5
CCc1ccc(/C=C2\C(=O)NN(c3ccc(C)cc3)C2=O)cc1,45*
CN(C)c1cccc(C(=O)N/N=C/c2cccs2)c1,-2
CN=C1CC=C(Br)C=C(C(=O)/C=C/c2ccc(Br)cc2)C1=O,36*
O=C1OC2(CCCCC2)OC(=O)C1=Cc1cn(Cc2ccccc2Cl)c2ccccc12,-11
CCOc1cc(NC(=O)C(C(F)(F)F)C(F)(F)F)c(OCC)cc1NC(=O)c1ccccc1,67*

# Compound activity as filed in PubChem.
